Test results reported in PubChem BioAssay (NCI).
“And” between values parts separate entries of the source, which are not always exact repeats. Identical values can stand only once. Compounds without any hit were thinned out: in the full panel of roughly 79,000, 15% have a hit. Cut-off read from the data, not from the text of the source: active = growth inhibition above about 70%; inactive = the rest.

Key:
[1] = NCI Yeast Anticancer Drug Screen. Data for the rad50 strain (AID 155);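 note: 0% = growth of vehicle-only cultures of the same strain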; settings: S. cerevisiae rad50 strain growth inhibition, stronger effect = higher value; at 50.0 µM unless noted
Summary of the method: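 Yeast carrying a defined DNA repair defect were exposed to test compounds, and growth was compared with vehicle-treated controls to give percent inhibition.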

[2] = NCI Yeast Anticancer Drug Screen. Data for the mec2-1 strain (AID 157); settings: S. cerevisiae mec2-1 strain, stronger effect = higher value; at 50.0 µM unless noted
Summary of the method: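 Growth inhibition is read against vehicle-treated controls after compound exposure of the mec2-1 yeast strain, which is defective in DNA damage repair or cell cycle control.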

[3] = NCI Yeast Anticancer Drug Screen. Data for the sgs1 mgt1 strain (AID 161);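 note: 0% = growth of cultures given vehicle only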; settings: S. cerevisiae sgs1 mgt1 strain, stronger effect = higher value; at 50.0 µM unless noted
Summary of the method: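 Compounds are added to genetically altered yeast, and growth is compared with cultures given vehicle alone to give percent inhibition.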

[4] = NCI Yeast Anticancer Drug Screen. Data for the cln2 rad14 strain (AID 165);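 note: 0% = growth equal to vehicle treated cultures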; settings: S. cerevisiae cln2 rad14 strain, stronger effect = higher value; at 50.0 µM unless noted
Summary of the method: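 Growth inhibition, relative to vehicle-treated controls, is the read-out. The test organism is a yeast strain with defined genetic alterations, cln2 rad14.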

[5] = NCI Yeast Anticancer Drug Screen. Data for the bub3 strain (AID 167); settings: S. cerevisiae bub3 mutant strain, stronger effect = higher value; at 50.0 µM unless noted
Summary of the method: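 Compounds were applied to a genetically altered yeast strain carrying a cell-cycle control defect. Growth inhibition was scored against vehicle-treated controls.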

[6] = NCI Yeast Anticancer Drug Screen. Data for the mlh1 rad18 strain (AID 175); settings: S. cerevisiae mlh1 rad18 strain growth inhibition, stronger effect = higher value; at 50.0 µM unless noted
Summary of the method: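 Cells of a genetically altered yeast strain, deficient in DNA damage repair, were treated with compound. Their growth was then compared with that of vehicle-treated cultures to give inhibition.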

Measured: growth inhibition

CCOC(=O)Nc1ccccc1OCC
inactive: [1] -10.6% | [2] 2% | [3] -4.3% | [4] -90% | [5] 6.2% | [6] -3.45%

CSC(=S)OC(C)CC(C)C (centres undefined)
inactive: [1] 37.6% | [2] -3.95% | [3] 30.7% | [4] -12.1% | [5] 6.95% | [6] 25.5%

C=CCc1cn(C2CC(OC(=O)c3ccc(Cl)cc3)C(COC(=O)c3ccc(Cl)cc3)O2)c(=O)[nH]c1=O (centres undefined)
inactive: [1] -8.85% | [2] -3.6% | [3] -18.8% | [4] -8.6% | [5] 0.6% | [6] -2.4%

CC(C)CC(Br)C(=O)NCC(=O)O (centres undefined)
inactive: [1] -25.1% and 5.2% | [2] -55.1% and -6.55% | [3] -27.9% | [4] 8.5% | [5] -24.1% | [6] -11% and -4.8%

CC1NC(=O)OC12CCCCC2 (centres undefined)
inactive: [1] 16.4% | [2] -3.55% | [3] -2.95% | [4] -27.6% | [5] -7.5% | [6] -30.4%

CCCCCC=C(C(=O)OCC)C(=O)OCC
inactive: [1] 22.9% | [2] -1.7% | [3] -4.15% | [4] 12.3% | [5] -30.4% | [6] 11.1%

O=c1c2ccccc2[nH]c(=S)n1C1CCCC1
inactive: [1] -7.85% | [2] -6.55% | [3] 15.1% | [4] -19.9% | [5] 39.4% | [6] -2.15%

CC(C)NC(=O)OCc1c(COC(=O)NC(C)C)c2n(c1Br)CCC2
inactive: [1] 32.8% | [2] 26.1% | [3] -9.6% | [4] 16.9% | [5] 0.2% | [6] -51.4%

Cc1nc(N)c(N)c(=O)[nH]1
inactive: [1] -0.6% | [2] -1.35% | [3] -1.75% | [4] -5.6% | [5] -9.6% | [6] -2.6%

CC(=O)NS(=O)(=O)c1ccc(NC(=O)/C=C/C(=O)O)cc1
inactive: [1] 1.1% and -16.6% | [2] -15.7% and -18.1% | [3] -0.45% | [4] -3.05% | [5] -11.7% | [6] 19.9% and -18%

COc1cc(C)cc2c1C(C)(C)CCC2(C)C
inactive: [1] 5.4% | [2] -24.6% | [3] -5.8% | [4] -7.15% | [5] 16% | [6] -0.65%

COc1nc(NC2OC(COC(C)=O)C(OC(C)=O)C(OC(C)=O)C2OC(C)=O)c(N=CC=Nc2c(NC3OC(COC(C)=O)C(OC(C)=O)C(OC(C)=O)C3OC(C)=O)nc(OC)[nH]c2=O)c(=O)[nH]1 (centres undefined)
inactive: [1] -11.3% | [2] -8.45% | [3] -2.65% | [4] -16.8% | [5] -5.6% | [6] -11.5%

Cc1c2ccncc2c(C)c2c1[nH]c1ccc(O)cc12
inactive: [1] 16.9% | [2] 14.2% | [3] 43.9% | [4] 23.6% | [5] 19.5% | [6] 58.9%

CC(=O)[CH-]C(=O)c1ccccc1.CC(=O)[CH-]C(=O)c1ccccc1.CC[C@H](/C=C/C(C)[C@H]1CCC2[C@@H]3CC=C4C[C@@H]([O-])CC[C@]4(C)C3CC[C@@]21C)C(C)C.CC[C@H](/C=C/C(C)[C@H]1CCC2[C@@H]3CC=C4C[C@@H]([O-])CC[C@]4(C)C3CC[C@@]21C)C(C)C.Cl.[Ti+4] (some centres undefined)
inactive: [1] 8% | [2] 2.65% | [3] 19.3% | [4] -12.1% | [5] 24.6% | [6] 9.55%

CN1CCc2nc[nH]c2C1
inactive: [1] 17.2% | [2] -4.95% | [3] 3.2% | [4] 10.1% | [5] 6.4% | [6] 10.1%

CC1(CI)COC(c2ccccc2)(C2CCCCC2)OC1 (centres undefined)
inactive: [1] 2.95% | [2] -5.15% | [3] 5.2% | [4] 35.3% | [5] -16.2% | [6] 15.9%

CCN(CC)CCn1c2ccccc2c(=O)c2c(OC)ccc(OC)c21
inactive: [1] 54.4% | [2] 8.05% | [3] 15.8% | [4] 16.6% | [5] 16.8% | [6] 50.9%

CCOC(C)=Nc1cc(OC)cc2c1NC(=O)CCS2
inactive: [1] -28.9% | [2] -20.1% | [3] -36.6% | [4] -50% | [5] 5.6% | [6] -40.2%

COc1ccc(C2S/C(=C\c3ccc(OC)cc3OC)C(=O)N2NC(=O)Cc2ccccc2)cc1 (centres undefined)
inactive: [1] -4.3% | [2] -50.6% | [3] 2.4% | [4] -59.6% | [5] -14.1% | [6] 5.05%

NC1=C(O)C(=O)C(c2ccc3c(c2)OCO3)O1 (centres undefined)
inactive: [1] -17.6% | [2] -5% | [3] -19.9% | [4] -30.2% | [5] 24.8% | [6] -5.2%

Nc1ccc(OCc2ccccc2)cc1[N+](=O)[O-]
inactive: [1] 6.4% | [2] -30.8% | [3] 11.3% | [4] 14.5% | [5] -4.45% | [6] 21%

COC(=O)c1ccccc1CC1Cc2ccc3c(c2C1=O)CCCC3 (centres undefined)
inactive: [1] -1.35% | [2] -65.7% | [3] -13.3% | [4] 5.4% | [5] 17.8% | [6] 3.3%

CSc1c(C)n2c3c(cccc13)CCC2
inactive: [1] -9.7% | [2] -6.6% | [3] -3.8% | [4] -36.7% | [5] 1.35% | [6] 3.3%

CC(=O)N1C(=O)c2cccc([N+](=O)[O-])c2C1=O
inactive: [1] -1.6% | [2] -11.9% | [3] -9.55% | [4] 7.15% | [5] -21.7% | [6] 11.4%

O=C(CCl)NNC1=Nc2ccc(Cl)cc2SC1
inactive: [1] -2.2% | [2] -3.65% | [3] 8.55% | [4] 0.6% | [5] 5.8% | [6] 11.2%

C=C1C(=O)OC2CC1C(OC(C)=O)CC1(C)OC1CCC1(C)OC1CCC2(C)O (centres undefined)
inactive: [1] -4.4% | [2] -0.1% | [3] 1.05% | [4] -2.7% | [5] -9.55% | [6] -3.4%

CS(=O)(=O)c1ccc(/C(=N/N)c2ccccc2)cc1
inactive: [1] 1.65% | [2] 9.65% | [3] 9.2% | [4] 28.2% | [5] 13.5% | [6] 17.4%

NC(=S)Nc1nnc(-c2ccc(-c3nnc(NC(N)=S)o3)cc2)o1
inactive: [1] 18.4% | [2] 6.65% | [3] -21.2% | [4] 5.35% | [5] 2.05% | [6] -8.05%

O=C1NC(=O)C2C3OC(C(Cl)C3Cl)C12 (centres undefined)
inactive: [1] 0.8% and 18.2% | [2] -19.5% and 11.5% | [3] -7.85% and 12.5% | [4] 20.4% and 42.7% | [5] -4.95% and 7.95% | [6] -7.85% and -1.25%

CCCOC(=O)N(C)c1ccccc1
inactive: [1] 17.8% | [2] -10.3% | [3] 2.95% | [4] -32.3% | [5] -22.6% | [6] -2.1%

COc1ccc(CC2c3cc(OC)c(OC)cc3CC[N+]2(C)C)cc1OC (centres undefined)
inactive: [1] -13.1% | [2] -20.8% | [3] 1.6% | [4] 10.9% | [5] -1.65% | [6] -46.4%

C=C(c1ccccc1)C1ON(C)CCc2cc(OC)c(OC)cc21 (centres undefined)
inactive: [1] 3.65% | [2] 15.4% | [3] 14.3% | [4] 5.85% | [5] 33.6% | [6] 5.45%

C=C1N(C=O)C(C)(C)N(O)C1(C)C
inactive: [1] 16.7% | [2] 15.7% | [3] 15.6% | [4] 28.1% | [5] 12.2% | [6] 10.9%

CCCCCCCCCCCCOC(=O)NC1c2ccccc2Oc2ccccc21
inactive: [1] 30.4% | [2] 17.6% | [3] 26.6% | [4] 32.5% | [5] 19.6% | [6] 43.4%

CC(=O)c1sc2[n+](c1C)C(=O)/C(=C\c1ccccc1Cl)S2
inactive: [1] 15.7% | [2] -17.6% | [3] -1% | [4] 10.2% | [5] -7.75% | [6] -3%

O=C1N=CN=C2C=CC(Cl)=C(I)C12 (centres undefined)
inactive: [1] 0.85% | [2] 16.1% | [3] 19.5% | [4] 5.35% | [5] 29.9% | [6] 4.15%

COc1ccc(C(N2CCNCC2)N2CCNCC2)cc1
inactive: [1] 13.7% | [2] 6.3% | [3] 19.6% | [4] -30.1% | [5] -3.5% | [6] 48.3%

CCOC(=O)c1cnc2sc3ccc4ccccc4c3n2c1=O
inactive: [1] 51.9% | [2] 23.4% | [3] 61% | [4] 36.1% | [5] 51.3% | [6] 60.7%

CC(=O)OCC1OC(OC(C)=O)C(OC(C)=O)C(OC(C)=O)C1OC(C)=O (centres undefined)
inactive: [1] -0.8% and 33.3% | [2] 0.25% and 9.6% | [3] -17.5% and 21.1% | [4] -30.9% and 11.5% | [5] -14.4% and 5.45% | [6] -26.1% and 8.9%
